Records with an inconclusive call do not appear. Active and inactive are the calls of the source. Unless noted, calls follow the shape of the dose curve; as a rule, active = well fitted curve in the direction sought with a large enough effect; inconclusive = small, poorly fitted or top-dose-only effect, or another doubt; inactive = no such curve, though single readings can be large; an effect the other way counts as inactive or inconclusive.
Tests used:
[1] = target: Estrogen receptor (Homo sapiens) (UniProt P03372); assay: qHTS assay for small molecule antagonists of estrogen receptor alpha signaling (AID 588513; active = well fitted curve in the direction sought with a large enough effect in the signal ratio, with a control signal flat, not every such curve was filed as active; the % refers to the signal ratio; also: % is scaled to controls: 0 for no effect and ±100 for the full control effect)
Sequence of Estrogen receptor (Homo sapiens) (P03372 whole entry, looked up): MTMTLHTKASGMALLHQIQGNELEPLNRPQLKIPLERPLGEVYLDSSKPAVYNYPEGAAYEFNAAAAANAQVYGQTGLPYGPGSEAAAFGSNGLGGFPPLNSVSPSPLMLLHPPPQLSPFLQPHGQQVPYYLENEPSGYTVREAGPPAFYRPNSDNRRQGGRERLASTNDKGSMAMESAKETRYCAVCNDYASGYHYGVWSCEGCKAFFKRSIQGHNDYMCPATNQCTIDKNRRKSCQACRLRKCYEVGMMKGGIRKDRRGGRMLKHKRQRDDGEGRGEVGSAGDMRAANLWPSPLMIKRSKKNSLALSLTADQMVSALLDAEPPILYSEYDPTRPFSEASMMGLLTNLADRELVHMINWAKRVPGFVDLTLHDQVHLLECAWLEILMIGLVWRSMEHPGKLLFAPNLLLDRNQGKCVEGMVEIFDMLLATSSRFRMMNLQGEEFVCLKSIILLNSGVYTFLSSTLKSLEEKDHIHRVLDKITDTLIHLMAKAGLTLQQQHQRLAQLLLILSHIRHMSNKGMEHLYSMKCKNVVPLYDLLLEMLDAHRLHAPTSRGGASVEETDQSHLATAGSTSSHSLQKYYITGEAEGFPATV
Method in brief: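 ER-alpha-UAS-bla GripTite HEK 293 cells in 2% charcoal/dextran-treated FBS medium; compounds titrated (1:2, duplicate), then stimulated with 0.5 nM 17-beta-estradiol for 18 h at 37C. CCF4 beta-lactamase fluorescence; Hill-fit IC50 and efficacy.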

[2] = target: Estrogen receptor (Homo sapiens) (UniProt P03372); assay: qHTS assay for small molecule agonists of estrogen receptor alpha signaling (AID 588514; calls by dose curve;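 also: 0% = vehicle only and 100% = reference agonist; nearly all actives have a fitted effect of over 70% in size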)
Method in brief: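 Efficacy is expressed against 20 nM 17-beta-estradiol (100%) and DMSO basal (0%); EC50 from Hill equation. Assay: beta-lactamase reporter in ER-alpha-UAS-bla HEK 293 cells, 18 h compound incubation, CCF4 detection.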

[3] = qHTS assay for small molecule antagonists of peroxisome proliferator-activated receptor delta signaling (AID 588535; active = well fitted inhibition curve with a large enough effect in the signal ratio, with a control signal flat, not every such curve was filed as active; the % refers to the signal ratio;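 as to max response: cells co-treated with a PPAR-delta agonist as stimulator during compound exposure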); settings: HEK293T PPARd-UAS-bla, beta-lactamase FRET ratio, 18 h; 460 nm channel
Method in brief: (§1)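 Titrations were run on PPAR-delta-UAS-bla HEK293T cells in charcoal/dextran-stripped serum, incubated 18 h at 37 C. CCF4 fluorescence (460/530 nm) after 2 h RT; Hill equation yields IC50 and maximal response.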

[4] = target: Peroxisome proliferator-activated receptor delta (Homo sapiens) (UniProt Q03181); assay: as above
Sequence of Peroxisome proliferator-activated receptor delta (Homo sapiens) (Q03181 whole entry, looked up): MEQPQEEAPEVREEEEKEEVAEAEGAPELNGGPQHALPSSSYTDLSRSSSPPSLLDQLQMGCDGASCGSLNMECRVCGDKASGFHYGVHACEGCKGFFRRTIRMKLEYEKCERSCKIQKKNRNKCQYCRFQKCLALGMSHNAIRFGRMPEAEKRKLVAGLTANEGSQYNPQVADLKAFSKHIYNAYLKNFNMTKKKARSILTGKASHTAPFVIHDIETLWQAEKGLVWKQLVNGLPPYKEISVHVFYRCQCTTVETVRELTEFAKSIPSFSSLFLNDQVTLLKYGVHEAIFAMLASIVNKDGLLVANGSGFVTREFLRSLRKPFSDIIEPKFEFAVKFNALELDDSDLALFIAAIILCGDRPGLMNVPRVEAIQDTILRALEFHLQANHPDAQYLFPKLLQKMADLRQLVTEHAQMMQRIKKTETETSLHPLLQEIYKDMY
Method in brief: as §1

[5] = target: Peroxisome proliferator-activated receptor gamma (Homo sapiens) (UniProt P37231); assay: qHTS assay for small molecule agonists of peroxisome proliferator-activated receptor gamma signaling (AID 588536; active = well fitted curve in the direction sought with a large enough effect in the signal ratio, with a control signal flat, not every such curve was filed as active; the % refers to the signal ratio;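 also: 0% = DMSO basal wells and 100% = rosiglitazone at 2 µM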)
Sequence of Peroxisome proliferator-activated receptor gamma (Homo sapiens) (P37231 whole entry, looked up): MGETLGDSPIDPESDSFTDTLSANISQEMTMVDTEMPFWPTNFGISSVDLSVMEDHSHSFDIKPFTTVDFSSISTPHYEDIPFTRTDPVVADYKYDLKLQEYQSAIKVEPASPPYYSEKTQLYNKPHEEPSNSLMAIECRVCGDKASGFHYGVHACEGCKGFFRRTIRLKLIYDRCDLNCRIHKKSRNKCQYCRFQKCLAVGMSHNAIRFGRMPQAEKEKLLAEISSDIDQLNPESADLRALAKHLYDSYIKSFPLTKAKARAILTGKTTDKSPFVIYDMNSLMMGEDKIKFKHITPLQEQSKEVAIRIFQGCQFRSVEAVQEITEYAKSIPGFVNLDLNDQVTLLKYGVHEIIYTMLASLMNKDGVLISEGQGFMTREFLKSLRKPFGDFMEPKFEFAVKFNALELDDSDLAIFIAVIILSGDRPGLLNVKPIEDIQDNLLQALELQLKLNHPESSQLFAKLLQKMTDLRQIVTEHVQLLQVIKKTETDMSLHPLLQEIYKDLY
Method in brief: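 Beta-lactamase reporter read-out: CCF4 fluorescence (ex 405, em 460/530 nm) after 2 h at RT. HEK293 GeneBLAzer cells were treated for 16 h at 37 C. Hill fits gave EC50 and efficacy versus 2 uM rosiglitazone (100%) and DMSO (0%).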

[6] = target: Thyroid hormone receptor beta (Homo sapiens) (UniProt P10828); assay: qHTS assay for small molecule agonists of thyroid hormone receptor beta signaling (AID 588545; calls by dose curve)
Sequence of Thyroid hormone receptor beta (Homo sapiens) (P10828 whole entry, looked up): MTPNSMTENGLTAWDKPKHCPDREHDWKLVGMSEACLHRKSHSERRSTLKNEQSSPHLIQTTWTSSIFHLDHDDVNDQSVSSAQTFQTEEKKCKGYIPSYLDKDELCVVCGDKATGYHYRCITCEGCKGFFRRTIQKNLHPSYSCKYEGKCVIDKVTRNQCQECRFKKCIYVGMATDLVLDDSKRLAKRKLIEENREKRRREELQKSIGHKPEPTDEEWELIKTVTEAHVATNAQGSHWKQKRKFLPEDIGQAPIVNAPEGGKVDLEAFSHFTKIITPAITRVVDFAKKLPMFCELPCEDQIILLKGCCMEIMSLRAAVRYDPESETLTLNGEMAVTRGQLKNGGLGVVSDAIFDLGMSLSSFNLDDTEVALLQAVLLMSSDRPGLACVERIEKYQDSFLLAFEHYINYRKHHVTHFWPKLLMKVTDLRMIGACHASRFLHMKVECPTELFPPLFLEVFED
Method in brief: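 In this cell-based screen, titrated compounds act on HEK 293 cells held in medium with 2% charcoal/dextran FBS, NEAA and pyruvate for 18 hrs at 37 C. Responses are expressed relative to T3 (10 nM) as 100% and basal DMSO as 0%.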

[7] = qHTS assay for small molecule antagonists of retinoid X receptor alpha signaling (AID 588546; active = well fitted inhibition curve with a large enough effect in the signal ratio, with a control signal flat, not every such curve was filed as active; the % refers to the signal ratio;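 also: cells stimulated with 9-cis-retinoic acid as agonist; % is scaled to controls: 0 for no effect and ±100 for the full control effect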); settings: HEK293T RXRa-UAS-bla, beta-lactamase ratio, antagonist mode; measured here: W530 green channel, cytotoxicity proxy
Method in brief: (§2)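 Beta-lactamase reporter inhibition, read as CCF4 fluorescence ratio (ex 405, em 460/530 nm) after 2 h at RT. HEK293T UAS-bla cells, 2500/well, were stimulated with 9-cis-RA at 500 or 100 nM final alongside test compound for 18 h at 37 C.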

[8] = target: Retinoic acid receptor RXR-alpha (Homo sapiens) (UniProt P19793); assay: as above; settings: HEK293T RXRa-UAS-bla, beta-lactamase ratio, antagonist mode
Sequence of Retinoic acid receptor RXR-alpha (Homo sapiens) (P19793 whole entry, looked up): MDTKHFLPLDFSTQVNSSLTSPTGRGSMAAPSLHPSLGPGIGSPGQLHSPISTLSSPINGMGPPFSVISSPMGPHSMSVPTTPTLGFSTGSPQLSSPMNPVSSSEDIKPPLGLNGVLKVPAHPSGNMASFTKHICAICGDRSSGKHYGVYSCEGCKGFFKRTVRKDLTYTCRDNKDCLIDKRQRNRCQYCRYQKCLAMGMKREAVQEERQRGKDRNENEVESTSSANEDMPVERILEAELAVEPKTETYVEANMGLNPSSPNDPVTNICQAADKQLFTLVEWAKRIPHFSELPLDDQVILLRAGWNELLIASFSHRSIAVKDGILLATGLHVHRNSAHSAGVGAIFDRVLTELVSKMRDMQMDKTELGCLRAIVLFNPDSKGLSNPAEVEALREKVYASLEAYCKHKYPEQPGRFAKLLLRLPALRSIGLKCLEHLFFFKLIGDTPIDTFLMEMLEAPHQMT
Method in brief: as §2

[9] = qHTS assay for small molecule activators of the nuclear factor-kappa B (NF-kB) signaling pathway (AID 651749; active = well fitted activation curve with a large enough effect in the signal ratio; the % refers to the signal ratio; also: series mostly up to about 77 µM; % of control where 0% means no effect); settings: NF-kB-bla ME-180 cells, beta-lactamase FRET ratio, 16 h; activation: stronger effect = higher value
Method in brief: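 Activation measured after 16 hr compound treatment at 37C, 5% CO2, of 2,000 ME-180 cells/well stably expressing an NF-kB response element–driven beta-lactamase reporter, via FRET-disruption fluorescence.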

[10] = qHTS assay for environmental chemicals that activate the Aryl hydrocarbon Receptor (AhR) signaling pathway (AID 651777); settings: 1A2-DRE human hepatoma cells, luciferase, 24 h; activation: stronger effect = higher value; also: nearly all actives have a fitted effect of over 15% in size; also: potency is read from the fitted curve at half-maximal effect; as to activation: % of control where 0% means no effect
Method in brief: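 Following a 24 hr incubation with test chemicals at 37 C and 5% CO2, 1A2-DRE human hepatoma cells received One-Glo reagent; after 30 min at room temperature, luciferase output reflected CYP1A2 induction via AhR.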

[11] = target: Peroxisome proliferator-activated receptor alpha (Homo sapiens) (UniProt Q07869); assay: qHTS assay for small molecule agonists of the peroxisome proliferator-activated receptor alpha (PPARalpha) signaling pathway (AID 651778); settings: PathHunter PPARalpha complementation, chemiluminescence, 6 h; max response: stronger effect = higher value; also: % of control where 0% means no effect
Sequence of Peroxisome proliferator-activated receptor alpha (Homo sapiens) (Q07869 whole entry, looked up): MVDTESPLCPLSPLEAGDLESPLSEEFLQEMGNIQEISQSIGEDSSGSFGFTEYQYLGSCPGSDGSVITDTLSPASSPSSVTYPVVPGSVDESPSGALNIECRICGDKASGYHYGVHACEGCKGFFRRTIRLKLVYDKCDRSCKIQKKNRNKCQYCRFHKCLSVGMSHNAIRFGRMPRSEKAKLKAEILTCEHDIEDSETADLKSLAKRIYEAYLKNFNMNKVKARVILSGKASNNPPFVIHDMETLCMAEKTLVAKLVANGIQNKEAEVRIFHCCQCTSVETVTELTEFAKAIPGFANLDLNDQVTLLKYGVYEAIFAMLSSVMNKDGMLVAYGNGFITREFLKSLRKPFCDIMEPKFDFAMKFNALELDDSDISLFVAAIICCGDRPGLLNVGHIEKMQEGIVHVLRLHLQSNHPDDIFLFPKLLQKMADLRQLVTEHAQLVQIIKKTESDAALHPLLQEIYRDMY
Method in brief: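 Chemiluminescence from complemented enzyme reported PPARalpha activation in cells after 6 hr of compound treatment at 37 C. The detection reagent was incubated for 60 min at room temperature, and compounds were scored as agonists.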

[12] = qHTS assay for small molecule agonists of the antioxidant response element (ARE) signaling pathway measured by Nrf2-dependant transcriptional activity (AID 720636; active = well fitted curve in the direction sought with a large enough effect in the repeat runs; an effect the other way counts as inactive or inconclusive; also: potency is read from the fitted curve at half-maximal effect;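 as to activation: HepG2 cells with an ARE-driven luciferase reporter; % of control where 0% means no effect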)
Method in brief: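 ONE-Glo luminescence, read 30 min after reagent addition at room temperature, reflected ARE reporter activity in HepG2 cells that had been incubated with compound for 16 hr at 37 C in 1% dialyzed FBS.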

[13] = qHTS assay for small molecule agonists of the antioxidant response element (ARE) signaling pathway measured by Nrf2-dependant transcriptional activity - cell viability counter screen (AID 720653; active = well fitted curve in the direction sought with a large enough effect in the repeat runs; an effect the other way counts as inactive or inconclusive; also: % is scaled to controls: 0 for no effect and ±100 for the full control effect); settings: ARE-bla HepG2 viability, CellTiter-Glo ATP luminescence, 16 h; max response: stronger effect = lower value
Method in brief: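 Cytotoxicity counter screen: intracellular ATP quantified by CellTiter-Glo luminescence in the same ARE-bla HepG2 plates, after 16 h compound exposure and a 2 h beta-lactamase substrate step.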

[14] = qHTS assay for cell viability of HEK293 cells (AID 743288); settings: ATP luminescence (CellTiter-Glo), 18 h; max response: stronger effect = lower value; also: % is scaled to controls: 0 for no effect and ±100 for the full control effect; nearly all actives have a fitted effect of over 50% in size
Method in brief: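 Steps: plate 2,000 parental HEK293 cells per well; incubate ≥5 h, 37 C; add compounds in DMSO; incubate 18 h, 37 C; add CellTiter-Glo; wait 30 min at room temperature; read luminescence.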

[15] = qHTS assay for cell viability of the p53RE-bla HCT-116 cell line (AID 743292); also: % is scaled to controls: 0 for no effect and ±100 for the full control effect; nearly all actives have a fitted effect of over 55% in size
Method in brief: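 After plating at 4,000 cells per well and a 5 h rest at 37 C, HCT-116 cells carrying p53RE-bla received test chemicals in DMSO. Sixteen hours later at 37 C, CellTiter-Glo was added and luminescence recorded following 30 min at room temperature.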

[16] = target: Nuclear receptor subfamily 1 group I member 2 (Rattus norvegicus) (UniProt Q9R1A7); assay: qHTS assay for small molecule activators of the rat pregnane X receptor (rPXR) signaling pathway (AID 651751; call rule not given here; also: 0% is about no effect); settings: rPXR reporter cells, luciferase (One-Glo), 24 h
Sequence of Nuclear receptor subfamily 1 group I member 2 (Rattus norvegicus) (Q9R1A7 whole entry, looked up): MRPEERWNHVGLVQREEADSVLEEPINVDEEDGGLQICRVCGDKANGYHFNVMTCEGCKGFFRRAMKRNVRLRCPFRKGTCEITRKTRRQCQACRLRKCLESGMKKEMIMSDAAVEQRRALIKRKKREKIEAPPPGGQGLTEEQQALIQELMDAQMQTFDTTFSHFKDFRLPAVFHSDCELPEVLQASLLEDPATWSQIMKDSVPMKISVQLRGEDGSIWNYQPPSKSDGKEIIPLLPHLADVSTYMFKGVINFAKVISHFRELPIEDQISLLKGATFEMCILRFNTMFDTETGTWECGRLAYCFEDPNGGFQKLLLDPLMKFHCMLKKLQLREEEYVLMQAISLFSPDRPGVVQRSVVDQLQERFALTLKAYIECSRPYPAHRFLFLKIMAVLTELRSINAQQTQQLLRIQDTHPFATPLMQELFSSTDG

[17] = target: Glucocorticoid receptor (Homo sapiens) (UniProt P04150); assay: qHTS assay for small molecule antagonists of glucocorticoid receptor signaling (AID 588533; active = well fitted inhibition curve with a large enough effect in the signal ratio, with a control signal flat, not every such curve was filed as active; the % refers to the signal ratio;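 also: cells stimulated with 2 nM dexamethasone as agonist; % is scaled to controls: 0 for no effect and ±100 for the full control effect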)
Sequence of Glucocorticoid receptor (Homo sapiens) (P04150 whole entry, looked up): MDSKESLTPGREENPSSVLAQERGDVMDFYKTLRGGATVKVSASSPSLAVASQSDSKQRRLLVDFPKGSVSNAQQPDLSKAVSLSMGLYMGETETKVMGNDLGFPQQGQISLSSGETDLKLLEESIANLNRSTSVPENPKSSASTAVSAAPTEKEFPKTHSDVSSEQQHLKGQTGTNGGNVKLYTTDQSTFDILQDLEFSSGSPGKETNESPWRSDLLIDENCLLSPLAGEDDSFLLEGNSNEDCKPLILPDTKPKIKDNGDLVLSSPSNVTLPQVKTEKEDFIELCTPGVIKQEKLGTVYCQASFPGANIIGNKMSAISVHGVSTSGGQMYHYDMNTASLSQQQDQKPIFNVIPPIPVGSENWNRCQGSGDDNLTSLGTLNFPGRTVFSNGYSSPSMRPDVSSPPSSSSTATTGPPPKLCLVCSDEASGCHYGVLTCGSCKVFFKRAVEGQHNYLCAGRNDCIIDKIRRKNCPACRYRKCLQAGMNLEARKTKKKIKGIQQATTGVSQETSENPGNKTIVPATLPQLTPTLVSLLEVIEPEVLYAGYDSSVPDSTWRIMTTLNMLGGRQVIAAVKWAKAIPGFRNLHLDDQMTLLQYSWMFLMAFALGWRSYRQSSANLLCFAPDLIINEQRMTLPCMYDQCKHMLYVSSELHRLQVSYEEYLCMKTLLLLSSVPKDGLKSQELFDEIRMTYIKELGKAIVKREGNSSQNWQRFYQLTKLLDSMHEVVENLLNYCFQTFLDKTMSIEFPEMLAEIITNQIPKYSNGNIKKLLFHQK
Method in brief: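 Antagonist-mode qHTS: compound titrations added to GRE-bla HeLa cells, then dexamethasone 2 nM final; 18 h, 37 C. CCF4 FRET fluorescence normalized to dexamethasone and DMSO; IC50 from Hill fit.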

[18] = qHTS assay for small molecule agonists of retinoid X receptor alpha signaling (AID 588544; calls by dose curve;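 as to activation: 0% = DMSO basal wells and 100% = reference agonist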); settings: HEK293T RXRa-UAS-bla, beta-lactamase reporter, 18 h; 530 nm emission
[19] = target: Retinoic acid receptor RXR-alpha (Homo sapiens) (UniProt P19793); assay: as above
[20] = qHTS assay for small molecule activators of the human pregnane X receptor (PXR) signaling pathway (AID 720659; call rule not given here; also: 0% is about no effect)

Cc1ccc(N=Nc2c(O)ccc3ccccc23)c(C)c1
active: Potency [10] 31.6 µM | Potency [12] 10.9 µM
-15.2%: max response [7]
inactive: Potency [1] | Potency [2] | Potency [4] | outcome [5] | Potency [6] | max response [8] -32% | activation [9] 6% | max response [11] 0.784% | max response [13] -17.4% | max response [14] -21.3% | Potency [15] | max response [16] 13.1%
9.29%: max response [3]

CCC/C(=N\OCC)C1=C(O)CC(O)(CC(C)S(=O)(=O)CC)CC1=O (stereo unspecified)
-16.2%: max response [18]
inactive: Potency [1] | Potency [2] | Potency [17] | Potency [4] | outcome [5] | Potency [19] | Potency [6] | activation [9] -2.79% | activation [10] 3.19% | max response [11] -0.0131% | Potency [12] | max response [13] -10.1% | max response [14] -1.14% | Potency [15] | max response [16] 2.09% | outcome [20]
9.67%: max response [3]
-7.24%: max response [7]

CC(=O)N(CCN(C(C)=O)C(C)=O)C(C)=O
inactive: Potency [1] | Potency [2] | Potency [17] | Potency [4] | outcome [5] | Potency [19] | Potency [6] | max response [8] -5.17% | activation [9] -1.08% | activation [10] -3.27% | max response [11] 0.299% | Potency [12] | max response [13] -1.28% | max response [14] -0.359% | Potency [15] | max response [16] -0.996% | outcome [20]
-4.71%: max response [18]
-2.01%: max response [7]
30.1%: max response [3]

COC(=O)c1ccccc1S(=O)(=O)NC(=O)Nc1nc(OC(F)F)cc(OC(F)F)n1
-7.16%: max response [7]
-18.5%: max response [3]
inactive: Potency [1] | Potency [2] | Potency [17] | Potency [4] | outcome [5] | Potency [19] | Potency [6] | activation [9] -2.94% | activation [10] -0.662% | max response [11] -0.141% | Potency [12] | max response [13] 4.57% | max response [14] 0.401% | max response [16] 1.81% | outcome [20]
-18.6%: max response [18]

CCCCCCCCCCCCCCCCCC(N)=O
inactive: Potency [1] | Potency [2] | Potency [17] | Potency [4] | Potency [6] | activation [9] -1.76% | activation [10] -1.31% | max response [11] -0.969% | Potency [12] | max response [13] 5.14% | max response [14] -6.14% | max response [16] 4.74% | outcome [20]
51.4%: max response [3]

CC(C)c1ccc2cc(C(C)C)ccc2c1
-11.7%: max response [7]
inactive: Potency [1] | Potency [2] | Potency [6] | activation [9] -0.342% | activation [10] 1.48% | max response [11] -0.981% | max response [13] 7.43% | max response [14] -0.947% | Potency [15] | max response [16] 1.57% | outcome [20]

CC(C)(C)C(O)/C(=C\c1ccc(Cl)cc1)n1cncn1 (stereo unspecified)
-0.493%: max response [7]
16.3%: max response [18]
-55.9%: max response [3]
inactive: Potency [1] | Potency [2] | Potency [17] | Potency [4] | outcome [5] | Potency [19] | Potency [6] | max response [8] -24.9% | activation [9] -1.6% | activation [10] 3.57% | max response [11] 6.34% | Potency [12] | max response [13] -4.78% | max response [14] -13.5% | Potency [15]

O=C1CCCC/C=C/CCCCCCCCCO1
inactive: Potency [1] | Potency [2] | Potency [17] | Potency [4] | outcome [5] | Potency [19] | Potency [6] | activation [9] -0.561% | activation [10] -0.496% | max response [11] 11.1% | Potency [12] | max response [13] 0.0367% | max response [14] 4.39% | Potency [15] | max response [16] -0.578% | outcome [20]
-16.9%: max response [7]
-14.2%: max response [18]
-0.124%: max response [3]

CCCCCCCCCC(C)=O
inactive: Potency [1] | Potency [2] | Potency [17] | Potency [4] | outcome [5] | Potency [19] | Potency [6] | max response [8] -4.81% | activation [9] 0.316% | activation [10] 0.0383% | Potency [12] | max response [13] -10.8% | max response [14] -5.17% | Potency [15] | max response [16] -2.12% | outcome [20]
-16.2%: max response [18]
26.8%: max response [3]
-6.07%: max response [7]

Nc1cc(Cl)nc(C(=O)O)c1Cl
inactive: Potency [1] | Potency [2] | Potency [17] | Potency [4] | outcome [5] | Potency [6] | max response [8] -3.66% | activation [9] 0.121% | activation [10] 1.56% | max response [11] -2.9% | Potency [12] | max response [13] -4.32% | max response [14] 1.25% | max response [16] 2.09% | outcome [20]
-11.4%: max response [7]
-21.2%: max response [3]

CCc1cccc(C)c1N(C(=O)CS(=O)(=O)O)[C@@H](C)COC
9.75%: max response [7]
24.1%: max response [3]
-8.42%: max response [18]
inactive: Potency [1] | Potency [2] | Potency [17] | Potency [4] | outcome [5] | Potency [19] | Potency [6] | max response [8] -22.6% | activation [9] -2.32% | activation [10] -0.669% | max response [11] -2.29% | Potency [12] | max response [13] -5.93% | max response [14] -5.4% | max response [16] -5.94% | outcome [20]

C=C(C)C(=O)OCCOC(=O)C(=C)C
inactive: Potency [1] | Potency [2] | Potency [17] | Potency [4] | outcome [5] | Potency [19] | Potency [6] | max response [8] -2.81% | activation [9] -0.69% | activation [10] -1.11% | max response [11] -3.02% | Potency [12] | max response [13] -15.5% | max response [14] -1.71% | Potency [15] | max response [16] -5.37% | outcome [20]
-22.3%: max response [7]
-2.87%: max response [3]
0.328%: max response [18]

— PubChem BioAssay (NCATS)
